One assay concerns MCC-26. In words: qHTS assay to identify novel small-molecules to repurpose for Merkel cell carcinoma treatment (AID 1296009). Note: nearly all actives have a fitted effect of over 60% in size. Note: potency is the fitted concentration of half-maximal effect. Conditions: MCC and control cell lines, CellTiter-Glo viability, 72 h; series mostly up to 46 µM. The essentials:
(§1)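 CellTiter-Glo luminescence after 72 hr compound exposure at 37 degree celsius gave cell viability. Libraries NPC and MIPE were run as 8- and 11-point dose responses; RLUs normalized to DMSO (negative) and no-cell (cytotoxicity) controls.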

The subject of the next assay is MKL-1. The assay is described as above. Conditions: MCC and control cell lines, CellTiter-Glo viability, 72 h; series mostly up to 46 µM. Summed up: as §1
Background: In ATP-based viability assays light output follows the ATP content of the culture.

The next assay has as its system UISO. The description is as above. Conditions: MCC and control cell lines, CellTiter-Glo viability, 72 h; series mostly up to 46 µM. Summed up: as §1
A further assay has as its system WaGa. The assay is described as above. The settings on record: MCC and control cell lines, CellTiter-Glo viability, 72 h; series mostly up to 46 µM. Summed up: as §1
A further assay concerns MKL-2. The assay is described as above. Conditions: MCC and control cell lines, CellTiter-Glo viability, 72 h; series mostly up to 46 µM. The essentials:
as §1

For the next assay, the system named is C33A. In words: Primary qHTS to identify gynecologic anti-cancer compounds using libraries of approved drugs and bioactive compounds (AID 1345084). Note: nearly all actives have a fitted effect of over 55% in size. Conditions: Gynecologic cancer cell panel viability, ATPlite luminescence, 48 h; series mostly up to 57.5 µM. The essentials:
(§2)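 In this quantitative HTS, cell killing is estimated from loss of ATP-dependent luciferase light. Cells see five compound concentrations over a 48 h exposure.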

For another assay, the system named is CAOV3. The description is as above. Conditions: Gynecologic cancer cell panel viability, ATPlite luminescence, 48 h; series mostly up to 57.5 µM. Summed up: as §2
For a further assay, the system named is CASKI. The description is as above. Conditions: Gynecologic cancer cell panel viability, ATPlite luminescence, 48 h; series mostly up to 57.5 µM. The essentials:
as §2

Another assay concerns Es-2. The description is as above. The settings on record: Gynecologic cancer cell panel viability, ATPlite luminescence, 48 h; series mostly up to 57.5 µM. The essentials:
as §2

The test system of the next assay is JEG-3. Described as above. The settings on record: Gynecologic cancer cell panel viability, ATPlite luminescence, 48 h; series mostly up to 57.5 µM. Summed up:
as §2

The next assay deals with OV90. Described as above. Conditions: Gynecologic cancer cell panel viability, ATPlite luminescence, 48 h; series mostly up to 57.5 µM. The essentials:
as §2

The next assay has as its system SKOV3. Described as above. The settings on record: Gynecologic cancer cell panel viability, ATPlite luminescence, 48 h; series mostly up to 57.5 µM. The essentials:
as §2

Assay [1] is described as follows: Drug repurposing screens with cells derived from glioblastoma tumor samples (AID 1345199). Note: nearly all actives have a fitted effect of over 40% in size. Note: potency is the fitted concentration of half-maximal effect. Conditions: GBM patient neurospheres viability, ATP luminescence, 48 h. Summed up: (§3)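 Primary testing used CD133+ neurospheres from four GBM patients, seven concentrations, 48 h exposure and ATP-based viability; confirmation added three slower-growing patient lines.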
The test system of a further assay is astro. The description is as above. The settings on record: viability, ATP luminescence, 48 h; series mostly up to 45.9 µM. Summed up:
as §3

The next assay deals with Hek293T. In words: Primary qHTS to identify gynecologic anti-cancer compounds using libraries of approved drugs and bioactive compounds (AID 1345084). Note: nearly all actives have a fitted effect of over 55% in size. Conditions: Gynecologic cancer cell panel viability, ATPlite luminescence, 48 h, control line for the selectivity index; series mostly up to 57.5 µM. The essentials:
as §2
In general terms: In qHTS, concentration-response curves come from the screen itself.

The test system of another assay is PA-1. The assay is described as above. Conditions: Gynecologic cancer cell panel viability, ATPlite luminescence, 48 h; series mostly up to 57.5 µM. The essentials:
as §2

Another assay has as its system Tov-21-G. The assay is described as above. Conditions: Gynecologic cancer cell panel viability, ATPlite luminescence, 48 h; series mostly up to 57.5 µM. Summed up:
as §2

A further assay has as its system Tov112D. The description is as above. The settings on record: Gynecologic cancer cell panel viability, ATPlite luminescence, 48 h; series mostly up to 57.5 µM. Summed up:
as §2

Another assay concerns HeLa. The assay is described as above. The settings on record: Gynecologic cancer cell panel viability, ATPlite luminescence, 48 h; series mostly up to 57.5 µM. The essentials: as §2

Values joined by “and” are separate entries in the source; they are usually repeats but may differ in a detail not shown here. Equal values may be shown once. Records with an inconclusive call do not appear. A structure can be active in one record and inactive in another. A number with no mark means an inactive call. Active and inactive are the calls of the source. Calls come from the whole dose curve; as a rule, active = well fitted curve in the direction sought with a large enough effect; inconclusive = small, poorly fitted or top-dose-only effect, or another doubt; inactive = no such curve, though single readings can be large; an effect the other way counts as inactive or inconclusive.

The values below come from PubChem BioAssay (NCATS).
% is set by controls: 0 for no effect and ±100 for the full control effect.

As for `O=C1[C@H](Cc2ccc(O)cc2)N2C(=O)CCN(C(=O)NCc3ccccc3)[C@H]2CN1Cc1cccc2ccccc12`, in the assay with MCC-26, the Potency entry was “inactive”. Further, the Potency was 14.8 µM (active) in the assay with MKL-1, 4.69 µM (active) with UISO and 13.2 µM (active) with WaGa.

With `Nc1nc2ccc(OC(F)(F)F)cc2s1`, the Potency entry in the assay on MCC-26, with MKL-1, in the assay on MKL-2, in the assay on UISO, in the assay with WaGa and in the assay on C33A was “inactive” in each case. The Potency result with CAOV3, with CASKI, in the assay on Es-2, with JEG-3, with OV90 and with SKOV3 was “inactive” throughout. For the same compound, the Potency entry in the assay with astro was “inactive”. Besides, the activity, negative = cell killing in assay [1] (at 46.1 µM (top of the series), tumour line C) was 16.9%.

Consider `CCOc1ccn(-c2ccc(F)cc2)c(=O)c1C(=O)Nc1ccc(Oc2ccnc(N)c2Cl)c(F)c1`, for which the Potency result with MCC-26, with MKL-1, with MKL-2, with WaGa, with C33A and with CASKI was “inactive” each time. Besides, the Potency result in the assay on Es-2, in the assay on Hek293T, in the assay with JEG-3, with OV90, in the assay on PA-1 and with SKOV3 was “inactive” each time. Further, the Potency entry in the assay on Tov-21-G and in the assay on Tov112D was “inactive” throughout.

`NC(=O)c1ccc(-c2nc(-c3ccc4c(c3)OCCO4)c(-c3ccccn3)[nH]2)cc1`: the Potency result with MCC-26, with MKL-1, with UISO and in the assay with WaGa was “inactive” each time.

For the compound `Cc1cc2c(C(C)C)c(O)c(O)c(C=O)c2c(O)c1-c1c(C)cc2c(C(C)C)c(O)c(O)c(C=O)c2c1O`, the Potency result in the assay on MCC-26, in the assay on CASKI, in the assay on Es-2, in the assay on JEG-3, in the assay on Tov-21-G and in the assay with Tov112D was “inactive” each time. For the same compound, the Potency with MKL-1 was 13.3 µM (active); with UISO, 21.1 µM (active); in the assay with WaGa, 23.7 µM (active).

As to `N#CC[C@H](C1CCCC1)n1cc(-c2ncnc3[nH]ccc23)cn1`, the Potency entry with MCC-26, in the assay with MKL-1, in the assay on MKL-2, with WaGa, in the assay on C33A and in the assay on CAOV3 was “inactive” each time. In addition, the Potency entry in the assay on CASKI, in the assay with HeLa, in the assay on Hek293T, with JEG-3, in the assay on OV90 and with PA-1 was “inactive” throughout. Besides, in the assay with Tov112D, the Potency result was “inactive”.

With `CCOC(=O)C1=C[C@]2(CC)CCCN3CCc4c(n1c1ccccc41)[C@@H]32`, the Potency result in the assay on MCC-26, with MKL-1, with UISO, in the assay with WaGa, in the assay on C33A and in the assay with CAOV3 was “inactive” in each case. The Potency result with CASKI, in the assay with Es-2, with HeLa, in the assay with Hek293T, in the assay on JEG-3 and in the assay on OV90 was “inactive” in each case. The Potency entry in the assay on PA-1, in the assay on Tov-21-G, in the assay on Tov112D and in the assay on astro was “inactive” in each case. Also, in assay [1] (at 45.9 µM (top of the series), tumour line B), the activity, negative = cell killing was -28.2% and -25.8%. The Potency was 4.47 µM (active) in [1] (tumour line A) and 10 µM (active) in [1] (tumour line D).

As to `CCc1cncnc1N1CCN(Cc2nc3ccc(C(F)(F)F)cc3[nH]2)CC1`, the Potency result in the assay with MCC-26, with MKL-1, in the assay on MKL-2, in the assay on C33A, in the assay with CAOV3 and in the assay on CASKI was “inactive” in each case. The Potency entry with Es-2, in the assay with HeLa, with Hek293T, with JEG-3, in the assay on OV90 and with PA-1 was “inactive” each time. Moreover, the Potency result in the assay on Tov-21-G and in the assay on Tov112D was “inactive” each time.

Regarding `c1ccc(-c2nn3c(c2-c2ccnc4cc(OCCN5CCOCC5)ccc24)CCC3)nc1`, the Potency result in the assay on MCC-26, in the assay with MKL-1 and in the assay with MKL-2 was “inactive” throughout. Further, in the assay on WaGa, the Potency is 14.8 µM (active).
